The source of these data is ChEMBL document CHEMBL1201862, “PubChem BioAssay data set” (2004).

SMILES strings stand for the structures. Hit rate of the full screen: of about 310,000 compounds, about 11,000 (3.5%) were called active. Roughly 8% stayed inconclusive and do not appear here. The calls are words filed in the database; no cut-off is given here. This excerpt belongs to a sample that is enriched for actives.

The target of the assay is Nuclear receptor ROR-gamma (Mus musculus) (UniProt P51450). The experiment in a line: VP16 counterscreen qHTS for inhibitors of ROR gamma transcriptional activity. Type of assay: functional. On the technique in general: A counterscreen serves to expose hits that act by an unwanted route or on another target.
Sequence of Nuclear receptor ROR-gamma (Mus musculus) (P51450 whole entry): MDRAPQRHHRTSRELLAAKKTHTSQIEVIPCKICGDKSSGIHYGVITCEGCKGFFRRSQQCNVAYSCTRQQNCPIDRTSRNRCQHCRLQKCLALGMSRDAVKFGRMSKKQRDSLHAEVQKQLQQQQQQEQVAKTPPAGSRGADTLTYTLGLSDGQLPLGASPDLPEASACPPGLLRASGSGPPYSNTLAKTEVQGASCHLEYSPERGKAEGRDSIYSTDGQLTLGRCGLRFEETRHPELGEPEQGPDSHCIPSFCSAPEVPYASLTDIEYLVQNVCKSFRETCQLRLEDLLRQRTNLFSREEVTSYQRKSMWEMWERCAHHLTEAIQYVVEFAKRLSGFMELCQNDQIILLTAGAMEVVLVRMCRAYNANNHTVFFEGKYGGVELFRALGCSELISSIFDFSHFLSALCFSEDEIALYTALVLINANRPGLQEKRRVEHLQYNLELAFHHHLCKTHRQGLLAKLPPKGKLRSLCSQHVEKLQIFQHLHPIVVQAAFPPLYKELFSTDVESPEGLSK
Turning to `Cl[Te]1(Cl)OCCO1`, the Potency is 3.55 µM (active).

As to `CNc1ccc2oc(C[C@@H]3OC4(CC[C@@H]3C)O[C@H](C(C)C(=O)c3ccc[nH]3)[C@H](C)C[C@H]4C)nc2c1C(=O)O` (some centres not stated), the Potency is 631 µM (active).
